# Assay results reported in PubChem BioAssay (NCATS).
# Inconclusive results are not listed. Where a call stands in place of a potency, no number is given. Active and inactive are the calls of the source. Calls come from the whole dose curve; as a rule, active = well fitted curve in the direction sought with a large enough effect; inconclusive = small, poorly fitted or top-dose-only effect, or another doubt; inactive = no such curve, though single readings can be large; an effect the other way counts as inactive or inconclusive.
# Columns and labels:
# [1] = target: Tyrosine-protein kinase Yes (Homo sapiens) (UniProt P07947); experiment: qHTS for small molecule inhibitors of Yes1 kinase: Primary Screen (AID 686947); note: nearly all actives have a fitted effect of over 60% in size; note: potency is the fitted concentration of half-maximal effect
# Chain of Tyrosine-protein kinase Yes (Homo sapiens) (P07947 whole entry, looked up): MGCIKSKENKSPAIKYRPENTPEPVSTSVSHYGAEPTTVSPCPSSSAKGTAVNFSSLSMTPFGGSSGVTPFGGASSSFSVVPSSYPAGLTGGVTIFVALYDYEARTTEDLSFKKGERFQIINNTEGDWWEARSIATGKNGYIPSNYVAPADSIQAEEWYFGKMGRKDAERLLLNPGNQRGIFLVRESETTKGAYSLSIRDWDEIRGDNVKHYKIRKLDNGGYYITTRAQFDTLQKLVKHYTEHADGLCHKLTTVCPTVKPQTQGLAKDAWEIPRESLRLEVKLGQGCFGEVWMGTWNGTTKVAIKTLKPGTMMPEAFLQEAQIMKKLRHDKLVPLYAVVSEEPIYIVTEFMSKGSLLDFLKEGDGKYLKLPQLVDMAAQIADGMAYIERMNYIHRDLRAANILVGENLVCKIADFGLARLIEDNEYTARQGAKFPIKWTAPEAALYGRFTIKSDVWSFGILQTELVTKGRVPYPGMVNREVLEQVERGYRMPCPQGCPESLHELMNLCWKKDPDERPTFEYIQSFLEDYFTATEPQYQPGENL
# Method in brief: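 In this qHTS format, inhibition is expressed relative to DMSO controls with enzyme (maximum) and without enzyme (minimum). The 60 min room-temperature reaction uses 0.1 mM ATP, with ADP detected by luminescence.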
# [2] = qHTS for small molecule inhibitors of Yes1 kinase: Counter Assay (AID 686950);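 note: no kinase present so only ADP-Glo detection of a fixed ADP amount is tested; luminescence from ADP-Glo reporting ADP in a fixed ATP and ADP mixture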
# Method in brief: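 Measuring interference with ADP-Glo, the assay ran 60 min at room temperature on an ATP/ADP mix lacking enzyme. Values were normalized to ATP-plus-ADP (maximum) and ATP-only (minimum) DMSO controls.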
# [3] = target: Arylsulfatase A (Homo sapiens) (UniProt P15289); experiment: qHTS screen for enhancers of Arylsulfatase A (ASA1): LOPAC Validation Assay (AID 720538); conditions: ASA enzyme activity, LOPAC qHTS enhancer assay; at 57.5 µM (top of the series)
# Chain of Arylsulfatase A (Homo sapiens) (P15289 whole entry, looked up): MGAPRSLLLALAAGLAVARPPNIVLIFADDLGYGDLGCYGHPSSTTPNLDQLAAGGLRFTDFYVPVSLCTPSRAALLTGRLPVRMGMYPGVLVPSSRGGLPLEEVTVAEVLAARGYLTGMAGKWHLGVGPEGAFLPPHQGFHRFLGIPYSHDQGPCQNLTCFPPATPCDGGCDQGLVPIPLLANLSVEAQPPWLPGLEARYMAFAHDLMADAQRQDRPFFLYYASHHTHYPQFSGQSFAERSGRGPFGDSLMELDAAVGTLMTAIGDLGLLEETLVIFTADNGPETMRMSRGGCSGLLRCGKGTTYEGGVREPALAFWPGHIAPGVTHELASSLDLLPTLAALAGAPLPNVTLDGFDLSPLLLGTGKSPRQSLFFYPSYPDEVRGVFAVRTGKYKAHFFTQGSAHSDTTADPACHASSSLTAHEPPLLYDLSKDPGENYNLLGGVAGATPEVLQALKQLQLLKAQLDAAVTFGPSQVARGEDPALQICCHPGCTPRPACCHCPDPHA
# Method in brief: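 Cell-based enhancement test: residual ASA activity in SV40-transformed I179S patient fibroblasts is measured by pNCS turnover (0.5mM final, 14h, room temperature) following 48h compound incubation; higher fluorescence indicates activation.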
# [4] = qHTS for compounds that reverse cellular toxicity of Amyloid beta (A-beta) peptide in yeast: LOPAC Validation Assay (AID 720559)
# Description: The A-beta peptide is produced by the processing of the amyloid precursor protein (APP) by two proteases, beta and gamma secretases. […] A-beta42 is regarded as the most amyloidogenic form due to its hydrophobicity; however, precisely how A-beta42 induces neurotoxicity is unclear. To understand further this biology and its potential therapeutic implications for human neurodegenerative disease, a quantitative high-throughput screen for compounds that reverse the cellular toxicity of the A-beta peptide was developed.
# A yeast based screen was used because it recapitulates the salient feature of protein mis-folding disorder accurately. This cell-based phenotypic screen provides a significant, unbiased advantage by letting the compounds and models inform us which proteins or pathways are most relevant. The ideal chemical candidates would therefore have activity in both our primary yeast and secondary neuronal toxicity assays, as well as in mouse models. […] For this luminescence assay, inhibition of A-beta rescues the toxic effect in the yeast cell, resulting in increase of signals. […]
# Two and a half microliter / well of yeast growth medium were dispensed in a 1536 assay plate. […] After 48 hr, the absorbance signal at 600 nm was obtained using the PerkinElmer ViewLux plate reader to assess yeast growth. […]
# [5] = qHTS for Activators of Parkin Expression: LOPAC Validation Assay (NLuc Reporter) (AID 720572)
# Method in brief: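 Cells harboring the Parkin-promoter coincidence reporter were treated for 24 h at seven concentrations. NLuc output was measured sequentially after the FLuc channel and scaled between DMSO and positive control values.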
# [6] = qHTS for Activators of Parkin Expression: LOPAC Validation Assay (FLuc Reporter) (AID 720573)
# Method in brief: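 Readout is FLuc luminescence from neuronal reporter cells (Parkin promoter, FLuc plus NLuc) after 24 h compound exposure in dose response. Values normalized to neutral DMSO and positive-control compounds.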
compound,measurement,setting,value
CC(C)Oc1cc(Nc2nc(N[C@@H](C)c3ccc(F)cn3)ncc2Cl)[nH]n1,Potency,[1],0.0061 µM (active)
same,outcome,[2],inactive
O=C(O)Cc1cccc(OCCCN(Cc2cccc(C(F)(F)F)c2Cl)CC(c2ccccc2)c2ccccc2)c1,outcome,[2],inactive
Cc1cc2c(cc1C1(c3ccc(C(=O)O)cn3)CC1)C(C)(C)CCC2(C)C,outcome,[2],inactive
COC(=O)Nc1ccc(-c2nc(N3CCOCC3)c3cnn(C4CCN(C(=O)OC)CC4)c3n2)cc1,Potency,[1],inactive
same,outcome,[2],inactive
Cc1c(C(=O)Nc2ccc(N3C[C@@H](C)O[C@@H](C)C3)nc2)cccc1-c1ccc(OC(F)(F)F)cc1,Potency,[1],inactive
same,outcome,[2],inactive
CC(=O)NCCC(=O)N[C@@H](CCC(N)=O)C(=O)N[C@@H](CO)C(=O)N[C@@H](CCC(N)=O)C(=O)N[C@@H](CCC(N)=O)C(=O)N[C@H](C(=O)N[C@@H](Cc1ccccc1)C(=O)N[C@]1(C)CCCCCCC=CCCC[C@@](C)(C(=O)N[C@@H](CCC(N)=O)C(=O)N[C@@H](CC(N)=O)C(N)=O)NC(=O)[C@H](CC(C)C)NC(=O)[C@H](CC(C)C)NC(=O)[C@@H](CCCNC(=N)N)NC(=O)[C@H](Cc2c[nH]c3ccccc23)NC(=O)[C@H](CC(C)C)NC(=O)[C@H](CC(N)=O)NC1=O)[C@H](C)O,outcome,[2],inactive
CN(C)CCN(C)C(=O)c1ccc(NC(=O)Nc2ccc(-c3nc(N4CCOCC4)c4ccn(CC(F)(F)F)c4n3)cc2)cc1,outcome,[2],inactive
CCCCn1c(=O)n(Cc2ccccc2F)c(=O)c2[nH]c(Cc3ccc(NC(C)=O)cc3)nc21,Potency,[1],inactive
same,outcome,[2],inactive
C[C@H]1O[C@@H](n2cc(F)c(=O)[nH]c2=O)[C@H](O)[C@H]1O,outcome,[3],inactive; inhibitor; fitted 8.4921 uM
same,outcome,[4],inactive
same,outcome,[5],inactive
same,outcome,[6],inactive
CCCCCCCCCCCCCC(=O)N[C@H](CO)[C@H](O)c1ccc([N+](=O)[O-])cc1,Potency,[1],inactive
same,outcome,[2],inactive
CCN(CC)CCCCNc1nc2cc(Cl)c(Cl)cc2nc1-c1ccc(-c2cccs2)s1,outcome,[2],inactive
CN1C(=O)C(Cc2c[nH]c3ccccc23)NC1=S (stereo not drawn),Potency,[1],inactive
same,outcome,[2],inactive
CN(C)CCOc1ccc(-c2nc(-c3ccc4c(c3)CCC4=NO)c(-c3ccncc3)[nH]2)cc1,outcome,[2],inactive
CC(C)(C)c1[nH]cnc1C=c1[nH]c(=O)c(=Cc2ccccc2)[nH]c1=O,Potency,[1],inactive
same,outcome,[2],inactive
CCNC(=O)c1noc(-c2cc(C(C)C)c(O)cc2O)c1-c1ccc(CN2CCOCC2)cc1,outcome,[2],inactive
C=CCc1cccc(C=NNC(=O)CN2CCN(Cc3ccccc3)CC2)c1O,outcome,[4],inactive
same,outcome,[5],inactive
same,outcome,[6],inactive
CC(=O)Nc1cccc(-n2c(=O)n(C3CC3)c(=O)c3c(Nc4ccc(I)cc4F)n(C)c(=O)c(C)c32)c1,Potency,[1],inactive
same,outcome,[2],inactive
CC(C)C[C@@H](C(=O)N[C@H](C(=O)OC1CCCC1)c1ccccc1)[C@H](O)C(=O)NO,Potency,[1],inactive
same,outcome,[2],inactive
Nc1ccc(-c2ccc3ncc4ccc(=O)n(-c5cccc(C(F)(F)F)c5)c4c3c2)cn1,Potency,[1],27.4 µM (active)
same,outcome,[2],inactive
CC(C)n1c(C=C[C@H](O)C[C@H](O)CC(=O)O)c(-c2ccc(F)cc2)c2ccccc21,Potency,[1],inactive
same,outcome,[2],inactive
CC(O)=C(C#N)C(=O)Nc1ccc(C(F)(F)F)cc1,Potency,[1],inactive
same,outcome,[2],inactive
